Several values for one entry are separate records, joined by “and”; a condition that tells them apart may be missing. Identical values can stand only once. Out of some 410,000 compounds screened, about 18,000 (4.4%) were called active. Inconclusive results (about 7%) are left out. Cut-off read from the data, not from the text of the source: active = activity change below about -60%; inconclusive = no clear call, values can overlap the other calls; inactive = above about -39%. The sample as a whole holds a higher share of actives than the screen did. Some compounds were tested as several samples or in several runs, with calls that do not always agree.
% is set by controls: 0 for no effect and ±100 for the full control effect.

The assay is described as follows: qHTS Assay for inhibitors of the human cytomegalovirus (HCMV). To be noted: HFF cells, HCMV-luciferase reporter, 72 h; at 57.5 µM; stronger effect = lower value. In outline:
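Screen run at 2 compound doses on HFFs infected with reporter HCMV, MOI 1 PFU/cell. Luciferase activity from cell lysates at 72 h post infection gave inhibition relative to buffer-only and Salinomycin wells.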
`CCc1c(C)nc2ncnn2c1N1CCC(C(=O)NCc2ccc3c(c2)OCO3)CC1`: the activity change, negative = inhibition is -29.2% (inactive).
Regarding `O=C(NC1(C(F)(F)F)N=C(c2ccccc2)N(C2CCCCC2)C1=O)c1ccccc1F` (stereo not drawn), the activity change, negative = inhibition was -18.3% (inactive).
Take `Cn1c(/C(C#N)=C2/CCCCCN2)nc2ccccc21`: the activity change, negative = inhibition is -40% (inactive).
Take `COc1cccc(Cn2c(SCc3ccc(C(=O)N4CCC(C)CC4)cc3)nc3ccncc32)c1`: the activity change, negative = inhibition was -13.1% (inactive).
As for `CC(C)Oc1ccccc1C(=O)NC(CO)C(=O)O` (stereo not drawn), the activity change, negative = inhibition was 0.22% (inactive).
As for `Cc1ccc(NC(=O)Cc2ccc(NC(=O)N3CCCCc4ccccc43)cc2)cc1`, the activity change, negative = inhibition is 2.61% (inactive).
With `CC1CCN(c2ccc3c(c2)S(=O)(=O)c2cc(C(=O)O)ccc2C3=O)CC1` the figure was 22.6% (inactive); with `CCCN1C(=O)COCc2cc(-c3cccc(CO)c3)ccc21`, 6.92% (inactive); with `CCn1c(=O)cc(OCC(=O)Nc2cc(Cl)c(OC)cc2OC)c2ccccc21`, 0.565% (inactive).
In the case of `O=C(c1ccccc1F)N1CCC(c2nc3c(nnn3Cc3cccc(F)c3)c(=O)[nH]2)CC1`, the activity change, negative = inhibition is 67.9% (inactive).
For the compound `COc1ccc(CCNc2nc(-c3ccc(F)cc3)cc(C(F)(F)F)n2)cc1OC`, the activity change, negative = inhibition was -24.7% (inactive).
For `COc1ccc(CCNCc2c(-c3ccccc3)n(C)c3ccccc23)cc1`, the activity change, negative = inhibition was -5.91% (inactive).
Consider `O=C1CC(c2nnc(Cc3ccc(Cl)cc3)o2)CN1c1ccccc1` (stereo not drawn), for which the activity change, negative = inhibition is -4.62% (inactive).
On to `CSc1ccc(NC(=O)Cn2nnnc2-c2ccccc2F)cc1`, for which the activity change, negative = inhibition is 13% (inactive).
Turning to `CCC(C)Nc1oc(-c2ccc(COc3ccc(Cl)cc3)o2)nc1C#N` (stereo not drawn), the activity change, negative = inhibition is -28.6% (inactive).
With `COCc1c(C(=O)N/N=C/C2CC=CCC2)nnn1-c1nonc1N` (stereo not drawn), the activity change, negative = inhibition was 65.4% (inactive).
With `Cc1cc([N+](=O)[O-])c(NC2CCCCC2)c([N+](=O)[O-])c1`, the activity change, negative = inhibition was -18.1% (inactive).
Take `COc1cc(CC(=O)Nc2nc(-c3ccc(F)c(F)c3)cs2)cc(OC)c1OC`: the activity change, negative = inhibition is -77.3% (active).
Turning to `OC[C@@H]1CN(C2CCCC2)C[C@H](n2cnc3c(NC4CCC4)ncnc32)O1`, the activity change, negative = inhibition is -6.08% (inactive).
With `Cc1ccc(NC(=O)CCCn2c(=O)c3cccn3c3ccccc32)cc1Cl`, the activity change, negative = inhibition was 4.78% (inactive).
With `CCN(C(=O)CSc1nc(N)cc(=O)[nH]1)C1CCS(=O)(=O)C1` (stereo not drawn) the figure was -1.32% (inactive).
In the case of `COC1C(O)C(C)OC(OC2CCC3(C=O)C(CCC4C3CCC3(C)C(C5=CC(=O)OC5)CCC43O)C2)C1O` (stereo not drawn), the activity change, negative = inhibition was -106% (active).
Take `NS(=O)(=O)c1ccc2nc(NC(=O)COc3ccccc3)sc2c1`: the activity change, negative = inhibition is -8.44% (inactive).
As for `CN1CCC(CN)(N2CCN(c3ccccc3)CC2)CC1`, the activity change, negative = inhibition was -78.1% (active).
Consider `O=C(NN1C(=O)C2C3C=CC(O3)C2C1=O)c1ccncc1` (stereo not drawn), for which the activity change, negative = inhibition is -8.47% (inactive).
In the case of `COc1ccc(C(=O)N2CCN(c3ncccn3)CC2)cc1S(=O)(=O)N1CCOCC1`, the activity change, negative = inhibition is 63% (inactive).
For the compound `COc1cc(Cl)c(C)cc1NC(=O)COC(=O)c1cc(SC)ccc1Cl`, the activity change, negative = inhibition is 4.92% (inactive).
For the compound `O=C(NCC1CCCO1)c1ccc(S(=O)(=O)Nc2ccc(F)cc2)cc1` (stereo not drawn), the activity change, negative = inhibition is -30.8% (inactive).
With `Cc1ccc(S(=O)(=O)Oc2ccc(/C=N/NC(=O)c3c(Cl)cnn3C)cc2)cc1`, the activity change, negative = inhibition was 22% (inactive).
Take `CCc1ccccc1NC(=O)c1cnn(-c2ccc(F)cc2)c1C1CCNCC1`: the activity change, negative = inhibition is 2.44% (inactive).
As to `Cc1nc(Nc2ccc3c(c2)OCCO3)c2nnn(Cc3ccccc3Cl)c2n1`, the activity change, negative = inhibition is -91.8% (active).
To `CCCN(CCC)S(=O)(=O)c1ccc(C(=O)Nc2sc3c(c2C(=O)OC)CCN(CC)C3)cc1` belongs -35.8% (inactive); to `O=C(CCl)Nc1ccc(Sc2ccc(NC(=O)CCl)cc2)cc1`, -97.1% (active).
With `CC1=C(C)CC(C(=O)NNC(=O)c2csc3c2CCC(C(C)(C)C)C3)C(C(=O)O)C1` (stereo not drawn), the activity change, negative = inhibition was 35% (inactive).
In the case of `CCOC(=O)N1CCC(NC(=O)C(NS(=O)(=O)c2ccc3c(c2)CCN3C(=O)CC)C(C)C)CC1` (stereo not drawn), the activity change, negative = inhibition is 1.92% (inactive).
Regarding `O=C(N/N=C/c1ccc([N+](=O)[O-])o1)c1cn(-c2ccccc2)nc1-c1ccc(F)cc1`, the activity change, negative = inhibition is -65.8% (active).
With `COc1ccccc1C1C(C(=O)N2CCCCC2)=C(C)Nc2nc3ccccc3n21` (stereo not drawn) the figure was 1.21% (inactive).
Take `CCOc1ccc(OCC)c(NC(=O)c2cc(C)nc3c2c(C)nn3-c2cccc(Cl)c2C)c1`: the activity change, negative = inhibition is 5.03% (inactive).
With `CN(NC(=O)c1ccccc1F)c1nc(C(F)(F)F)nc2ccccc12` the figure was -62.6% (active).
As to `NC(=O)C(Cc1ccccc1)NC(=O)C12CC3CC(CC(C3)C1)C2` (stereo not drawn), the activity change, negative = inhibition is 50.8% (inactive).
`COc1cc(C(=O)N2CCC(c3ccncc3)CC2)cc(OC)c1OC`: the activity change, negative = inhibition is 18% (inactive).
Consider `COc1ccc(NC(=O)Cn2c(=O)n(CCC(C)C)c(=O)c3cccnc32)cc1Cl`, for which the activity change, negative = inhibition was -4.37% (inactive).
Turning to `CCN(CC(=O)Nc1c(F)cccc1F)C(=O)c1ccc(S(=O)(=O)N2CCCCC2)cc1`, the activity change, negative = inhibition is -16.4% (inactive).
For `CC(=O)Oc1cc2c(C(=O)NCCN3CCOCC3)c(C)oc2c2ccccc12`, the activity change, negative = inhibition was 55.4% (inactive).
In the case of `Cc1ccc(NC(=O)c2oc3ccccc3c2NC(=O)Cc2cccs2)cc1`, the activity change, negative = inhibition was 14.9% (inactive).
To `O=C(NC1CCCCC1)c1ccc2c(c1)N(Cc1ccc(Cl)cc1)C(=O)c1ccccc1S2=O` (stereo not drawn) belongs 8.53% (inactive); to `Cc1ccc(N(CC(=O)NCC(C)c2ccccc2)S(=O)(=O)N(C)C)cc1` (stereo not drawn), -6.91% (inactive).
As for `CN1CN(C)c2ccc([N+](=O)[O-])c3cccc1c23`, the activity change, negative = inhibition is -90% (active).
To `CN(Cc1cccs1)C(=O)Cc1c[nH]c2ccccc12` belongs 26% (inactive); to `Cn1nnnc1SCCCNCc1cccc(OCc2ccc(Cl)cc2)c1`, 12.4% (inactive); to `Fc1ccc(Cn2nnnc2C(c2cccs2)N2CCCCCC2)cc1` (stereo not drawn), -74.3% (active).
Take `O=C(NC(=S)N1CCN(Cc2ccccc2)CC1)c1ccccc1`: the activity change, negative = inhibition was -3.08% (inactive).
As to `Cc1cc(C(=O)COc2ccccc2[N+](=O)[O-])c(C)n1-c1cccc(S(=O)(=O)N2CCOCC2)c1`, the activity change, negative = inhibition is -89.3% (active).
With `COC(=O)Cc1[nH]n(-c2nc3ccccc3s2)c(=O)c1C(C)=Nc1ccc(OC)cc1`, the activity change, negative = inhibition is -94.3% (active).
To `Cc1ccc(C(O)P(=O)(OC(C)C)c2ccc(N(C)C)cc2)cc1` (stereo not drawn) belongs 15.1% (inactive); to `COc1cccc(NC(=O)Nc2ccc3c(c2)N(C)C(=O)c2ccccc2S3)c1`, -33.9% (inactive).
To `Cc1ccc(NC(=O)Nc2sc3nc4n(c(=O)c3c2C)CCC(C)CC4)c(Cl)c1` (stereo not drawn) belongs -0.215% (inactive); to `Cc1nc(NC(CC(C)C)C(=O)O)c2nc(C)oc2n1` (stereo not drawn), -6.81% (inactive).
`Cc1ccc(C(=O)OCC(=O)Nc2ccc(Cl)cn2)cc1S(=O)(=O)N1CCOCC1`: the activity change, negative = inhibition was -11.7% (inactive).
Take `CN1c2ccc(Cl)cc2-c2nc(SCC(=O)Nc3cc(F)ccc3F)ncc2S1(=O)=O`: the activity change, negative = inhibition is -32.3% (inactive).
As for `CCc1ccccc1NC(=O)CN(C)C(=O)c1cc(C2CC2)nn1-c1ccccc1`, the activity change, negative = inhibition is -18% (inactive).
To `COc1cccc(CNCCSc2nnnn2C)c1OCc1ccccc1Cl` belongs -75.4% (active).
Turning to `CC(C)N1CCc2c(sc(NC(=O)Cc3ccccc3)c2C#N)C1`, the activity change, negative = inhibition was -9.26% (inactive).
In the case of `CCOC(=O)CN(C(=O)COc1nc(-c2ccccc2)cc(C)c1C#N)c1ccc(F)cc1`, the activity change, negative = inhibition was -37.6% (inactive).
With `CC(=O)OC1CCC2(C)C(=CCC3C4CC(=O)N(O)C(=O)C4(C)CCC32)C1` (stereo not drawn) the figure was 17.9% (inactive); with `CCOC(=O)C1=C(C)NC(C)=C(C(=O)OCC)C1c1ccccn1`, 1.28% (inactive) and -98.9% (active).
To `COc1ccc(NS(=O)(=O)c2ccc(NC(C)=O)cc2)cc1OC` belongs -79.8% (active); to `Cc1ccc(CNC(=O)CCc2c(C)nc3nc(CNC(=O)OC(C)(C)C)nn3c2C)cc1`, -10.3% (inactive); to `CC(=O)Nc1ccc(NC(=O)CCCNC(=O)c2ccc(Cl)cc2)cc1`, -21.3% (inactive).
Take `Cc1ccc(OCCSc2nc(-c3cccs3)nc3cc(=O)[nH]n23)cc1Cl`: the activity change, negative = inhibition is 22.8% (inactive).
Regarding `CCC[C@H]1[C@H](NCC2CCCCC2)CC[C@@]23CCCN2C(=O)CCC[C@@H]13`, the activity change, negative = inhibition is -6.34% (inactive).
For the compound `Cc1ccc(NC(=O)CC2C(=O)N(Cc3ccccc3)C(=S)N2NC(=O)c2cccc(F)c2)c(C)c1` (stereo not drawn), the activity change, negative = inhibition is -70.8% (active).
To `CC(C)c1ccc2oc(-c3cc(NC(=O)c4cccs4)ccc3Cl)nc2c1` belongs -18.9% (inactive); to `Cc1cc(C)n2nc(CNS(=O)(=O)c3c(F)c(F)c(F)c(F)c3F)nc2n1`, 0% (inactive).
As for `CC(C)C(C(=O)NC(C)(C)CC(C)(C)C)N1C(=O)C(=O)c2ccccc21` (stereo not drawn), the activity change, negative = inhibition was 229% (inactive).
As to `Cc1ccc(S(=O)(=O)N(C)C)cc1NC(=O)CN1c2cccc3cccc(c23)S1(=O)=O`, the activity change, negative = inhibition is -17.7% (inactive).
With `Cc1cc(C)cc(-n2ccnc2SCC(=O)Nc2nc3ccccc3s2)c1` the figure was -5.53% (inactive).
With `COc1ccc(Cl)cc1NC(=O)CSc1nc(-c2cccs2)cc(C(F)(F)F)n1` the figure was -23.8% (inactive).
For the compound `O=C(Nc1ccc(OC(F)(F)F)cc1)c1ccc2c(c1)no[n+]2[O-]`, the activity change, negative = inhibition was -88.8% (active).
For `CC(=O)c1c(C)[nH]c(C(=O)COc2ccc3c(C)cc(=O)oc3c2)c1C`, the activity change, negative = inhibition is -31.5% (inactive).
Consider `COc1ccc(N2CCN(C3=NS(=O)(=O)C(c4cccc(Br)c4)=C3C)CC2)cc1`, for which the activity change, negative = inhibition is -29.4% (inactive).
To `CS(=O)(=O)N(CC(=O)N/N=C/c1ccccn1)c1ccc(Oc2ccccc2)cc1` belongs -1.4% (inactive).
Regarding `COc1ccc(OC)c(NC(=O)Cn2c(=O)n(Cc3ccccc3)c(=O)c3ccccc32)c1`, the activity change, negative = inhibition is -3.04% (inactive).
For the compound `Cc1cccc(C(=O)OCC(=O)NC(C)C2CC3CCC2C3)c1O` (stereo not drawn), the activity change, negative = inhibition is 50.9% (inactive).
Regarding `COc1ccccc1-c1noc(-c2ccc(NCc3ccccc3)c([N+](=O)[O-])c2)n1`, the activity change, negative = inhibition was 0.104% (inactive).
As for `CC12CCC(C(=O)N(NC(=O)c3ccccc3O)C1=O)C2(C)C` (stereo not drawn), the activity change, negative = inhibition was -81.2% (active).
Take `CCc1ccc(CNC(=O)C2CCN(c3nnc(C)c4c(C)n(-c5ccc(C)cc5)nc34)CC2)cc1`: the activity change, negative = inhibition is -8.15% (inactive).
Consider `CCCc1nn2c(=O)cc(COC(=O)c3ccc(NC(=O)COc4ccc(F)cc4)cc3)nc2s1`, for which the activity change, negative = inhibition is -24.2% (inactive).
`Cc1cc(C)cc(NS(=O)(=O)c2ccc(Oc3ncc(C(F)(F)F)cc3Cl)cc2)c1`: the activity change, negative = inhibition was -17.1% (inactive).
With `COc1ccccc1C1CCN(C(=S)Nc2ccc(Br)cc2)CC1`, the activity change, negative = inhibition was 2.47% (inactive).
As to `CCCOC(=O)c1[nH]c2c(c1C)C(=O)CC(c1cccs1)C2` (stereo not drawn), the activity change, negative = inhibition was -91.4% (active).
Take `O=C(Nc1ccc2c(c1)OCCO2)C1c2ccccc2OCC(=O)N1Cc1ccccn1` (stereo not drawn): the activity change, negative = inhibition is 3.21% (inactive).
Consider `Fc1ccccc1N=C1Nc2cccc3cccc1c23`, for which the activity change, negative = inhibition is -68.6% (active).
